AMA1-RON2 inh – inhibitors of Plasmodium falciparum AMA1-RON2 interaction; AlphaScreen AMA1-biotinylated RON2 peptide binding; Potency, µM (doses to about 58.2 µM), inactives show at the highest dose activity change, negative = inhibition, actives largely listed as inhibitors; hit rate 0.2% among 360,000; active = well fitted inhibition curve with a large enough effect; inconclusive = small, poorly fitted or top-dose-only effect; inactive = no such curve, though single readings can be large or run the other way;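 also: potency is read from the fitted curve at half-maximal effect; 0% = vehicle wells and -100% = peptide control; nearly all actives have a fitted effect of over 45% in size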
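AMA1 (3D7) with his tag at 25 nM final met compounds first, then biotinylated RON2 peptide at 25 nM; detection used donor plus acceptor beads, 10 µg/mL apiece, read by AlphaScreen after 30 min at room temperature.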
Lassa entry inh – Lassa virus entry inhibition; Lassa virus pseudotype entry inhibition, cell reporter; Potency, µM (titrated, usually from 37.9 µM), without a hit: top-dose activity change, negative = inhibition, usual class: inhibitors; hit rate 1.2% among 300,000; AID 540256; calls by dose curve; tested in HEK293 cells; also: potency is read from the fitted curve at half-maximal effect; % is scaled to controls: 0 for no effect and ±100 for the full control effect; nearly all actives have a fitted effect of over 50% in size
CHX counter – counter-screen for Shiga toxin inhibitors: cycloheximide protein synthesis inhibition; cell reporter, cycloheximide protein synthesis inhibition counterscreen; max response, %; hit rate 12% among 300,000; in the data active = max response mostly above about 13%, no sharp cut-off; inactive = mostly below about 14%; also: read at 38.3 µM for the half of the compounds with a filed dose; 0% is about no effect
Shiga toxin inh – blocks Shiga toxin action in Vero cells; Vero cells, Shiga toxin protein synthesis inhibition reporter; inhibition, % at 38.7 µM; hit rate 9.2% among 290,000; in the data active = inhibition mostly above about 28%, no sharp cut-off; inactive = mostly below about 43%; also: 0% is about no effect
Marburg entry inh – inhibitors of Marburg virus binding or cell entry | Marburg virus pseudotyped entry inhibition, cell reporter | Potency, µM (highest dose often 37.8 µM), without a hit: at the highest dose activity change, negative = inhibition, hits mostly inhibitors | hit rate 1.8% among 300,000; calls by dose curve; tested in HEK293 cells; also: potency is read from the fitted curve at half-maximal effect; % is scaled to controls: 0 for no effect and ±100 for the full control effect
The depositor's hits bear a star; [ ] = another dose, or the depositor's remark. The full list was thinned out, with hits kept by preference.

`O=C(COc1ccccc1[N+](=O)[O-])Nc1ccc(Br)cc1` gave AMA1-RON2 inh 0%, Lassa entry inh -4%[46.1 µM], CHX counter 49*, Shiga toxin inh 114* and Marburg entry inh inconclusive.
For Cc1ccc(NC(=O)CN2C=NS(=O)(=O)c3ccccc32)cc1 the results were Lassa entry inh 23%[46.1 µM].
`O=C1NN(c2ccccc2)C(=O)/C1=C\c1ccccc1` gave AMA1-RON2 inh -7%, Lassa entry inh 17%[46.1 µM], CHX counter 1, Shiga toxin inh -1 and Marburg entry inh inconclusive.
CC(C)CC(=O)Nc1ccc2oc(-c3ccncc3)nc2c1 was read as AMA1-RON2 inh 2%, Lassa entry inh 26%, CHX counter 24*, Shiga toxin inh 59* and Marburg entry inh 4%.
Screening COc1ccc2c(c1OC)C(=O)OC2Nc1nc(-c2ccc([N+](=O)[O-])cc2)cs1 (stereo unspecified) returned AMA1-RON2 inh 0%, Lassa entry inh 16%[46.1 µM], CHX counter 16*, Shiga toxin inh 56* and Marburg entry inh 17%[46.1 µM].
OC(c1ccccc1)c1nc2ccccc2n1Cc1c(F)cccc1Cl (stereo unspecified) was read as Lassa entry inh 8%[46.1 µM] and Marburg entry inh 2%[46.1 µM].
For Cc1ccc(S(=O)(=O)c2cn(CC(=O)Nc3ccc4c(c3)OCO4)c3ccc(F)cc3c2=O)cc1 the results were Lassa entry inh -7%[46.1 µM] and Marburg entry inh 0%[46.1 µM].
Cc1ccc(C(=O)CCC2CCCC2=O)cc1 (stereo unspecified) was read as AMA1-RON2 inh -6%, Lassa entry inh inconclusive, CHX counter 50*, Shiga toxin inh 53* and Marburg entry inh -19%.
For COc1ccc(OC)c(-c2cc(C(=O)Nc3cnn(Cc4ccc(Cl)cc4Cl)c3)no2)c1 the results were Lassa entry inh -9%[46.1 µM] and Marburg entry inh -17%[46.1 µM].
Screening COc1ccc(NC(=O)C2CCN(S(=O)(=O)c3cccs3)CC2)cc1OC returned AMA1-RON2 inh -1%.
`Cc1cccc(N2CCN(Cc3nnc(-c4ccc5c(c4)OCO5)o3)CC2)c1C` gave Lassa entry inh -13%[46.1 µM] and Marburg entry inh inconclusive.
O=C(CSCCc1ccccn1)Nc1ccccn1 was read as AMA1-RON2 inh -6%, Lassa entry inh 16%, CHX counter 15*, Shiga toxin inh 9 and Marburg entry inh -5%.
`Cn1c(CSc2ccccc2)c(C#N)c2ccccc21` gave AMA1-RON2 inh 31%, Lassa entry inh inconclusive, CHX counter 43*, Shiga toxin inh 81* and Marburg entry inh 15%.
For CCCNC(=O)C1(C)CCN(Cc2cc(-c3ccccc3)on2)C1 (stereo unspecified) the results were AMA1-RON2 inh 18%.
c1ccc(SCCCCN2CCOCC2)cc1 was read as AMA1-RON2 inh -3%, CHX counter 15* and Shiga toxin inh 42.
c1ccc(-c2csc(Nc3cccnc3)n2)cc1 was read as AMA1-RON2 inh 4%, Lassa entry inh 0%, CHX counter 54*, Shiga toxin inh 118* and Marburg entry inh -28%[46.1 µM].
Cc1nc(-c2ccc(Cl)cc2)sc1C1(C)CC(c2cccc([N+](=O)[O-])c2)=NO1 (stereo unspecified) was read as AMA1-RON2 inh -17%, CHX counter 18* and Shiga toxin inh 17.
Screening CCCCCn1c(=O)[nH]c2cc(C(=O)NCc3ccc(F)cc3)ccc2c1=O returned Lassa entry inh 2%[46.1 µM] and Marburg entry inh 5%[46.1 µM].
Cc1cc(C)c(NC(=O)Cn2c(=O)n(Cc3ccco3)c(=O)c3ccc(C(=O)NC4CCCC4)cc32)c(C)c1 was read as Lassa entry inh -7%[46.1 µM] and Marburg entry inh 10%[46.1 µM].
Screening CC(C)CCn1c(N)c(S(=O)(=O)c2cccs2)c2nc3ccccc3nc21 returned AMA1-RON2 inh 9%, Lassa entry inh 39%[14.3 µM], CHX counter -3, Shiga toxin inh -3 and Marburg entry inh 15µM*.
`COc1ccc(NC(=O)NC2CCCCCCC2)cc1OC` gave AMA1-RON2 inh -1%, CHX counter 39* and Shiga toxin inh 48.
Screening CC(=O)c1cccc(NC(=O)c2cc3ccccn3n2)c1 returned AMA1-RON2 inh -1%, CHX counter 30* and Shiga toxin inh 34.

Bioassay records (PubChem BioAssay)
